bCat KO growth = beta-catenin-lacking colon tumor cell growth suppression; HCT116 beta-catenin knockout viability, CellTiter-Glo, 60 h; stronger effect = lower value; AID 818; viability, % at 10 µM; hit rate 1.5% among 140,000;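 active means viability at or under a set limit, the compound median less 4 SD, cut at about 6% in these data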;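 further: 0% = Hyamine 1622 control at 20 µM and 100% = untreated cell control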
PTEN del growth = PTEN-deleted cell growth suppression. viability, % at 10 µM. HCT116 PTEN-null viability, CellTiter-Glo, 60 h; stronger effect = lower value. hit rate 1.2% among 140,000;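 active means viability at or below a set limit, 4 SD under the median of all tested compounds, cut at about 3.7% in these data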;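 further: PTEN knockout HCT116 line with beta catenin targeted HCT116 as companion control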
Lmaj promast = inhibitors of Leishmania major promastigote growth; Leishmania major promastigotes, resazurin fluorescence viability; inhibition, % at 10 µM; hit rate 9% among 200,000; AID 1063; in the data active means inhibition above about 50%;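 further: promastigotes grown with compound for 44 hours at 28 °C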
ROMK mod = modulates human ROMK potassium channel activity; hit rate 2% among 130,000; Tet-inducible ROMK, thallium flux fluorescence; actives lie on both sides; B-score at 10 µM; P48048;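 active means signal ratio slope over the read window, or its plate-corrected B-score, at least 3 SD from the plate mean, either direction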;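 further: B-score of the F/F0 ratio slope over 7 to 12 s after thallium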
Insulin prom inh = TRM-6 insulin promoter activity inhibition; hit rate 0.9% among 130,000; inhibition, % at 2 µM; TRM-6 cells (human fetal islet line), insulin promoter-eGFP reporter, imaging; reporter expression induced with tamoxifen;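 active means inhibition above the mean plus 3 SD, with well images judged a real hit on visual review, cut at about 60% in these data, passing the limit was not always enough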
p97 ATPase inh = blocks human p97 ATPase activity; hit rate 0.42% among 220,000; recombinant p97 ATPase, Kinase-Glo ATP luminescence, 3 h; inhibition, % at 8 µM; in the data active means inhibition above about 15%;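 further: 0% = DMSO vehicle and 100% = wells lacking enzyme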
Numbers without * were called inactive; x = no result shown. Compounds with a hit are over-represented: about 10% of the library has one in this group of screens.

SMILES | bCat KO growth | PTEN del growth | Lmaj promast | ROMK mod | Insulin prom inh | p97 ATPase inh
O=[N+]([O-])c1cc2c(cc1/C=N/n1c(-c3ccccn3)n[nH]c1=S)OCO2 | 91 | 96 | 53* | -0.17 | -26 | 1
Cc1ccc(C)c(S(=O)(=O)NCC(=O)Nc2sc3c(c2C(N)=O)CCC(C)C3)c1 (stereo unspecified) | 94 | 100 | -7 | x | -3 | 1
N#C/C(=C\C=C\c1ccccc1[N+](=O)[O-])C(=O)NC1CCCCC1 | x | x | 91* | -0.79 | x | 3
CC1(C)CC(=O)C2=C(C1)Oc1ncn(Cc3ccco3)c(=N)c1C2c1ccccc1 (stereo unspecified) | 78 | 71 | 4 | -3.3 | -30 | 0
COc1ccc(CNCc2cccc(Oc3ccccc3)c2)cc1 | x | x | 87* | 0.14 | x | -6
O=C(Nc1cccc(O)c1)c1ccccc1 | 84 | 86 | 62* | 0.21 | -106 | 4
CNCCCCOc1ccccc1-c1ccccc1 | 65 | 55 | 39 | x | -6 | 12
CCC1CSC(Nc2ccc(C(=O)/C=C/c3ccc(Oc4ccccc4)cc3)cc2)=N1 (stereo unspecified) | 42 | 30 | 59* | 0.68 | 7 | -4
COc1ccccc1NC(=S)NCc1ccc2c(c1)OCO2 | 84 | 96 | -1 | 0.31 | 35 | 6
COc1ccc(/C=C/C(=O)c2ccc(NC(=O)c3cccs3)cc2)cc1OC | 1.4* | 1.8* | 98* | x | -61 | -3
O=C(COC(=O)c1ccc2c(c1)OCO2)NCc1ccc(Cl)cc1 | 90 | 86 | -6 | -0.13 | 15 | -7
C=CCn1cc(F)c(=O)n(CC=C)c1=O | x | x | -1 | 0.3 | x | 2
CCN(CC)CCNC(=S)N1CCn2c(nc3ccccc32)C1 | 92 | 91 | 0 | -2.7 | -38 | -3
CS(=O)(=O)N1CCN(C2CCN(Cc3ccccc3)CC2)CC1 | 92 | 108 | 77* | x | 3 | 3
COc1ccccc1NS(=O)(=O)c1ccc(Cl)c(NC(=O)C(C)N2C(=O)c3ccccc3C2=O)c1 (stereo unspecified) | 93 | 89 | 32 | -1.3 | 48 | -4
COc1cc2nc(SCc3c(C)noc3C)n(CCC3=CCCCC3)c(=O)c2cc1OC | 50 | 48 | 62* | 0.12 | x | -3
CC1CCC2(CC1)OCC1(CCC3(COC4(CCC(C)CC4)OC3)C1=O)CO2 (stereo unspecified) | x | x | -1 | -0.59 | 22 | 2
COc1ccc(Nc2nc(N)nc(CCl)n2)cc1 | x | x | x | x | x | -1
O=C(/C=C/c1ccc([N+](=O)[O-])s1)N1CCCCC1 | x | x | 98* | -0.26 | -328 | 0
COc1cc(CNc2ccc(S(N)(=O)=O)cc2)ccc1OCC(=O)NC1CCCCC1 | x | x | -3 | 2.5 | x | 2
CCN1CCN(CCOc2ccc(Br)cc2C)CC1 | x | x | 93* | -0.86 | x | 11
O=C(CN1CCCCCCC1)N/N=C/c1ccccc1F | 94 | 98 | 52* | x | 18 | 5
COc1cc(/C=N/NC(=O)c2cccnc2)ccc1OCC(=O)Nc1ccccc1Cl | x | x | -5 | 0.36 | x | 2
COC(=O)c1ccccc1NC(=O)c1ccc(Cn2cc(Cl)cn2)o1 | 92 | 107 | -3 | x | -59 | 0
CC(=O)Nc1ccc(Nc2ncnc3c2cnn3-c2ccccc2)cc1 | 116 | 105 | 9 | 1.3 | 45 | 10
SMILES | bCat KO growth | PTEN del growth | Lmaj promast | ROMK mod | Insulin prom inh | p97 ATPase inh
O=C(Nc1ccc(S(=O)(=O)Nc2nccs2)cc1)c1cnc(Cl)c(Cl)c1 | x | x | x | x | x | 7
COc1ccc(OC)c(S(=O)(=O)N2CCC(C(=O)N(C)Cc3ccccc3)CC2)c1 | x | x | x | x | x | -6
COc1cc2nc(C3CCC3)nc(N3CCN(c4ccccn4)CC3)c2cc1OC | 59 | 45 | 54* | 0.88 | x | 4
Cc1ccc2nc(N3CCN(c4cccc(C)c4C)CC3)c3nnnn3c2c1 | 81 | 80 | -3 | 0.48 | x | -2
Cn1c(N)c(C(=O)COc2ccc(Cl)cc2Cl)c(=O)n(C)c1=O | x | x | 12 | x | 7 | 5
O=C(NC1CCCCC1)C(c1ccc(F)cc1)N(Cc1ccccc1)C(=O)CN1C(=O)c2ccccc2S1(=O)=O (stereo unspecified) | 30 | 23 | 58* | 0.02 | 13 | 1
S=C(NCc1cccnc1)NCc1cccnc1 | x | x | -5 | -0.29 | -36 | 7
Cn1cnnc1Sc1ccc(C(=O)OCC(=O)Nc2ccccc2)cc1[N+](=O)[O-] | 97 | 94 | -5 | -0.26 | 17 | -7
COc1cccc(OCCCCN2CC(C)OC(C)C2)c1 (stereo unspecified) | 86 | 88 | 93* | 0.34 | -20 | 1
CC(C)N(Cc1ccccc1)CC(O)COc1ccc(S(=O)(=O)N2CCOCC2)cc1Cl (stereo unspecified) | x | x | 100* | 0.0077 | x | 3
CC(C)Cn1c(SCC(=O)Nc2cccc(S(N)(=O)=O)c2)nc2ccccc2c1=O | x | x | 23 | 0.0073 | x | 3
CCOc1ccc(CN(C)CC(=O)Nc2ccc([N+](=O)[O-])cc2Cl)cc1 | 87 | 78 | -4 | x | -44 | 3
CC(C)N1C/C(=C/c2cccnc2)C(=O)/C(=C/c2cccnc2)C1 | 52 | 58 | 100* | -1.6 | -58 | -8
COCCCNC(=O)c1ccc(N2CCCC2)c(NS(=O)(=O)c2ccc(C)cc2)c1 | 98 | 91 | 4 | 1.2 | x | -3
O=S(=O)(c1ccc(Cl)cc1)N1CCN(Cc2c[nH]c3ccccc23)CC1 | 90 | 100 | 52* | -1.9 | -55 | -3
CCN(CC)C(=O)c1c(NC(=O)c2ccccc2)sc(C)c1C | 92 | 96 | -5 | -1.1 | 29 | 15*
Cc1ccccc1Oc1cc(NC(=O)CCCn2nc(C)c([N+](=O)[O-])c2C)cc([N+](=O)[O-])c1 | 61 | 63 | 98* | x | -16 | -4
COc1cc(/C=N/NC(=O)c2nc(C)cc(C)n2)ccc1O | 100 | 104 | 11 | 0.056 | -12 | -6
COc1ccc(/C=C2\CC/C(=C\c3ccc(OC)c(OC)c3)C2=O)cc1OC | 58 | 69 | 27 | -0.28 | 8 | -3
Cc1ccc2c(c1)-c1nc3ccccc3cc1C2=NC1CCCCC1 | 8 | 2.8* | 3 | x | x | -7
COC(=O)c1cc(NC(=O)c2ccc(Cn3cc(Cl)cn3)o2)cc(C(=O)OC)c1 | 71 | 85 | 5 | -0.2 | 93* | -2
Cc1ccc(Nc2ncnc3ccccc23)cc1 | x | x | 36 | 0.0067 | -421 | -2
O=C(CNC1CCCCCC1)Nc1ccc(N2CCCC2)cc1 | 66 | 63 | 19 | -0.87 | x | 0
C/C(=N\NC(=O)c1cc(-c2ccncc2)nc2ccccc12)c1ccc(N2CCOCC2)cc1 | x | x | 97* | 0.58 | x | 3
CCOc1ccc(C/C(O)=C2\C(=O)CC(C)(C)CC2=NCC(=O)O)cc1OCC | x | x | -4 | -1.1 | 35 | 1
Oc1ccc(CN2CCCCC2)c2cccnc12 | 2.3* | 1.2* | 101* | 0.036 | -389 | -6
Cc1ccccc1N1C(=O)c2cccc([N+](=O)[O-])c2C1=O | x | x | -7 | -0.17 | x | 9
Cc1cc(C)cc(NC(=O)c2oc3ccccc3c2COc2ccccc2)c1 | 83 | 81 | 89* | 0.036 | 0 | -1
COc1cccc(/C=N/n2c(N)c(S(=O)(=O)c3cccs3)c3nc4ccccc4nc32)c1OC | 2.1* | 2.8* | -1 | x | 2 | 8
